Assay outcomes as filed in PubChem.
Ba/F3 V617F tox – lowers viability of Ba/F3 cells expressing EpoR and JAK2V617F. inhibition, % at 5.6 µM. AID 1446. ATP luminescence. hit rate 1.1% among 220,000;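 active = inhibition above the campaign mean plus 3 SD over all tested compounds, cut at about 24% in these data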;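 also: cytokine-independent growth of Ba/F3 cells driven by EpoR plus mutant JAK2; 0% = DMSO-treated cells and 100% = JAK inhibitor I control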
FID counter – displaces DNA intercalator in HCV helicase counter-screen; hit rate 0.17% among 290,000; DNA fluorescent intercalator displacement, fluorescence; inhibition, % at 7.9 µM; AID 1845; in the data active = inhibition above about 37%;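 also: 0% = vehicle and 100% = reference compound; higher means more ethidium bromide displaced from hairpin DNA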
GPR7 antag – human neuropeptides B/W receptor 1 antagonism | P48145 | GPR7-expressing cells, fluorescence antagonist assay | inhibition, % at 4.4 µM | hit rate 1.1% among 290,000; in the data active = inhibition above about 16%, passing the limit was not always enough;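 also: cells stimulated with the agonist NPW; 0% = agonist with vehicle and 100% = vehicle without agonist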
Target sequence (P48145 whole entry, looked up): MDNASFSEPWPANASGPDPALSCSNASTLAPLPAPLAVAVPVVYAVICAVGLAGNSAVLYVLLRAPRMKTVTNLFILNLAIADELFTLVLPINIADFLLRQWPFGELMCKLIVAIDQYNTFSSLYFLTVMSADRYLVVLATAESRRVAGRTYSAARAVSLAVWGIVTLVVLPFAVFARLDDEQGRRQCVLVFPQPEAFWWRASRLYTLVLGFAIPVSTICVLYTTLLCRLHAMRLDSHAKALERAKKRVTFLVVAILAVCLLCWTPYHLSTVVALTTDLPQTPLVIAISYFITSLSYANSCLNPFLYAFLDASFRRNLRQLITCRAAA
KLF5 inh – kruppel-like factor 5 inhibition. DLD-1 KLF5 promoter-luciferase reporter, luminescence. inhibition, % at 5 µM. AID 1700. hit rate 0.23% among 290,000;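 active = inhibition above a per-plate limit of that plate's mean compound inhibition plus 3 SD, cut at about 60% in these data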;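 also: 0% = DMSO wells and 100% = LY294002 at 200 µM; higher means less KLF5 promoter-driven luciferase light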
BaF3 parental – counter-screen for JAK2V617F inhibitors: parental Ba/F3 viability inhibitors | AID 1486 | inhibition, % at 5.6 µM | hit rate 1.1% among 220,000 | CellTiter-Glo ATP luminescence;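 active = inhibition above a per-campaign cutoff, the mean inhibition of all tested compounds plus 3 SD, cut at about 27% in these data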;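 also: 0% = DMSO wells and 100% = JAK Inhibitor I control wells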
IEC-6 tox – IEC-6 cytotoxicity, counter-screen for KLF5 inhibitors | luminescence viability | inhibition, % at 5 µM | hit rate 0.78% among 290,000 | AID 1825;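 also: 0% = plate median of test compound wells and 100% = cytotoxic reference compound wells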
GPR7 antag cf – human GPR7 antagonism, confirmation assay | shares compounds with GPR7 antag | GPR7-expressing cells, calcium fluorescence antagonist mode | inhibition, % at 4.4 µM | hit rate 52% among 2,400 | AID 1952; in the data active = inhibition above about 24%;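 also: stimulated with the GPR7 agonist NPW; 0% = agonist plus vehicle and 100% = vehicle alone without agonist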
MCHR1 antag – counter-screen for GPR7 antagonists: antagonists of human MCHR1. inhibition, % at 4.4 µM. AID 2148. shares compounds with GPR7 antag. hit rate 62% among 2,400. MCHR1-expressing cells, fluorescence antagonist assay;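 also: 0% = vehicle with agonist and 100% = vehicle without agonist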
* marks the source's active call; other numbers are inactive results; . = not tested or not shown. Sampled rows, rich in hits. Any-hit rate of the full collection: about 2.6%. Rule as the data show it, unless noted: active = inhibition above about 22%; inactive = the rest.

SMILES | Ba/F3 V617F tox | FID counter | GPR7 antag | KLF5 inh | BaF3 parental | IEC-6 tox | GPR7 antag cf | MCHR1 antag
COc1ccc(C(=O)N/N=C/c2ccc(OC)c(COc3c(F)c(F)cc(F)c3F)c2)cc1 | . | -25.4 | -0.8 | 19.6 | . | 9.9 | . | .
CCN(CC)S(=O)(=O)c1ccc(NC(=O)Nc2cccc(C(F)(F)F)c2)cc1 | 3.4 | -3.4 | 27.1* | -14.3 | 0.3 | 16.8 | 41.1* | 56.6*
COc1cc([N+](=O)[O-])cc(/C=N/NC(=O)Cn2cncn2)c1O | -0.2 | -3.1 | -5.3 | -21.2 | 1.1 | -3.8 | . | .
O=C(NCc1ccccc1Cl)c1ccc(S(=O)(=O)Nc2cccc(C(F)(F)F)c2)cc1 | -2.2 | -15.7 | 24.3* | 2.2 | 4.2 | 2.1 | 32.4* | 46.2*
COc1ccccc1C(=O)NNC(=O)C(=O)Nc1cccc(Cl)c1C | . | -12.7 | -5.4 | -28.0 | . | 6.6 | . | .
O=C(c1ccc2c(c1)OCO2)N(Cc1ccco1)C1(C(=O)NC2CCCCC2)CCCCC1 | 3.5 | -38.3 | 41.2* | 9.4 | 8.0 | 6.8 | 40.0* | 42.3*
COc1cc2c3nc4n(c(=O)c3n(CC(=O)NCC3CCCO3)c2cc1OC)CCS4 (configuration not stated) | . | -11.6 | 3.5 | -19.6 | . | -9.6 | . | .
CN1CCN(C(=S)c2cn(CCOc3ccccc3)c3ccccc23)CC1 | 4.5 | 11.5 | 27.2* | -2.5 | 3.5 | 2.0 | 20.1 | 10.6
CCN(CC)CC(=O)Nc1cccc2c1C(=O)c1ccccc1C2=O | -0.3 | 17.5 | -11.4 | -12.1 | 4.8 | 7.7 | . | .
CCCCNC(=O)O[C@H]1C[C@@H]2CCN3C(=O)CCC[C@H]([C@H]1CC)[C@H]23 | . | -29.3 | 6.8 | -12.8 | . | -1.1 | . | .
CN(C)CCNc1nc2sc3c(c2c(=O)n1Cc1ccccc1)CCCCC3 | . | 18.5 | 40.2* | -16.3 | . | 2.6 | 35.4* | 58.0*
CC(NCc1cc(Br)ccc1OCC(N)=O)C12CC3CC(CC(C3)C1)C2 (configuration not stated) | . | 9.6 | 27.3* | 6.5 | . | 4.8 | 28.5* | 35.2*
C/C(CC(=O)Nc1ccc(N(C)C)cc1)=N\NC(=O)c1ccc([N+](=O)[O-])cc1 | . | -6.4 | 26.9* | -39.8 | . | 1.7 | 7.0 | 1.6
c1ccc(-c2csc3ncnc(NCC4COc5ccccc5O4)c23)cc1 (configuration not stated) | 71.5* | -17.6 | 49.7* | 2.8 | 70.9* | 9.7 | 54.3* | 63.4*
COc1ccc(NC(=O)c2cccc(Oc3ccc([N+](=O)[O-])cc3Cl)c2)cc1 | 1.4 | 0.9 | 33.9* | -4.8 | 3.4 | 1.7 | 11.2 | 35.9*
CCC(Sc1ncnc2c1nnn2-c1ccc(F)cc1)C(=O)OC (configuration not stated) | -4.0 | -6.0 | 14.4 | 0.3 | -1.1 | -0.1 | . | .
CCn1c(SCc2ccccc2)nnc1-c1ccc(S(=O)(=O)N2CCCCC2)cc1 | 6.6 | -42.6 | 33.3* | -24.1 | 17.7 | 9.5 | 18.8 | 32.7*
O=C(O)c1ccc(NCc2cccc(Br)c2)cc1 | -0.9 | -8.9 | 28.7* | -3.3 | 5.2 | 8.3 | 27.7* | 18.2
COc1cccc(C2=NOC(C(=O)NC(C)C)C2)c1 (configuration not stated) | 0.7 | 4.2 | 26.5* | -41.3 | 3.4 | -3.6 | 1.2 | 3.0
Cc1cc(C)c(S(=O)(=O)NC2CC(C)(C)NC(C)(C)C2)cc1C | . | 3.6 | 100.6* | -20.1 | . | 2.1 | -3.8 | 2.2
O=C(COc1ccc(Cl)cc1)NCCNc1ccc([N+](=O)[O-])cc1 | . | 0.5 | 52.0* | -5.1 | . | 3.9 | 48.6* | 51.4*
Cc1ccccc1CN1C[C@@H]2C[C@@H](c3cn[nH]c3-c3ccc(F)cc3)N3CCC[C@@]23C1=O | -1.4 | -11.9 | . | 4.2 | 5.8 | 6.3 | . | 13.5
Cn1c2c(c(=O)n(C)c1=O)C1(C(=O)Nc3ccccc31)C(C#N)=C(N)O2 (configuration not stated) | 1.8 | -2.1 | -7.1 | -14.7 | -2.8 | -1.7 | . | .
CC(C)CCOc1ccc(C(=O)N2CCCC2C(=O)O)cc1 (configuration not stated) | -0.8 | -13.9 | -3.2 | -5.8 | 0.5 | 6.0 | . | .
Cc1ccccc1NC(=O)CCN1CCCC1 | 1.9 | 13.4 | -0.9 | 5.8 | 6.4 | 3.2 | . | .
SMILES | Ba/F3 V617F tox | FID counter | GPR7 antag | KLF5 inh | BaF3 parental | IEC-6 tox | GPR7 antag cf | MCHR1 antag
C=CCc1cccc(Cl)c1OCCCNC1CCCC1 | . | 22.4 | 30.1* | -17.6 | . | 6.3 | 30.7* | 21.5*
CC(C)CC(=O)Nc1ccc(C(=O)NN2C(=O)c3ccccc3C2=O)cc1 | -2.1 | -7.9 | 15.2 | -23.7 | 2.1 | 5.8 | . | .
Cc1nn(Cc2c(F)cccc2Cl)c(C)c1[N+](=O)[O-] | 8.1 | -6.0 | -8.8 | -2.2 | 10.8 | 1.6 | . | .
O=C(NC1CCCCC1)C(c1ccccc1)N(Cc1ccco1)C(=O)Cn1cnc2ccccc21 (configuration not stated) | 5.0 | -32.9 | 22.4* | -15.7 | 4.3 | 2.3 | 17.1 | 14.1
FC(F)Sc1ccc(N=C2NN=C(c3ccc4c(c3)OCCO4)CS2)cc1 | -3.1 | -1.1 | -4.0 | -5.3 | 3.7 | -2.4 | . | .
CCOC(=O)Nc1ccc2c(c1)N(C(=O)CCN1CCOCC1)c1ccccc1S2 | 2.4 | -1.9 | 8.8 | -17.2 | 1.9 | 1.2 | . | .
O=C(Nc1cccnc1)c1ccc(Cl)c(S(=O)(=O)N2CCc3ccccc32)c1 | 0.3 | -7.3 | 49.4* | -31.0 | -2.7 | -3.0 | 62.3* | 79.6*
CCOC(=O)Cn1c(=O)c2c(nc(Br)n2Cc2ccccc2)n(C)c1=O | -2.7 | -8.3 | -8.7 | 10.5 | 1.5 | 0.6 | . | .
Cc1ccc(NC(=S)NC2CCSc3ccccc32)cc1 (configuration not stated) | . | -9.8 | 34.4* | 14.6 | . | 2.6 | 2.1 | 39.2*
COC(=O)COc1ccc(-c2ccccc2)cc1C=O | -3.6 | 4.8 | 31.1* | -8.9 | -5.0 | 6.2 | 16.7 | 38.3*
COc1ccccc1CNS(=O)(=O)c1ccc(Cl)s1 | . | -12.2 | 23.0* | -4.4 | . | 10.2 | 2.4 | 9.9
COc1cc(CNC2CCCCCCC2)cc(Cl)c1OC | . | 15.8 | 17.8 | -15.1 | . | 1.1 | . | .
O=C(COc1ccc(Br)cc1)N1CCCCCC1 | -6.0 | -8.8 | -2.6 | -30.2 | -2.1 | -6.8 | . | .
COc1cccc(NC(=O)CN2CCN(S(=O)(=O)c3ccc(C(C)C)cc3)CC2)c1 | -2.0 | -29.0 | 34.6* | 12.3 | 4.2 | -2.6 | 37.6* | 28.5*
Cc1cnc(NC(=O)c2nn(C)cc2[N+](=O)[O-])s1 | 20.1 | 4.2 | 8.7 | -12.8 | -0.6 | 11.7 | . | .
O=C(CCNS(=O)(=O)c1ccc(Cl)cc1)N1CCCC1 | . | -6.0 | -10.7 | -29.3 | . | -1.9 | . | .
O=C(c1cc(-c2ccc(F)cc2)on1)N1CCCC1 | 2.4 | -13.1 | -3.4 | -182.9 | 9.6 | 1.5 | . | .
O=C(COC(=O)c1ccccc1)NCc1cccs1 | -1.0 | 0.7 | -11.1 | -14.4 | 4.0 | -8.3 | . | .
